20 molecules from PubChem BioAssay (NCI) can be followed below.

Compounds without any hit were thinned out: in the full panel of roughly 79,000, 15% have a hit. Values without a mark were called inactive. Activity calls are given as the source filed them. No stated cut-off is given here; in the data, active means growth inhibition above about 70%; inactive means the rest.

Experiment [1] is described as follows: NCI Yeast Anticancer Drug Screen. Data for the rad50 strain (AID 155).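 Further: 0% = growth of vehicle-only cultures of the same strain.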 The note with it: S. cerevisiae rad50 strain growth inhibition, stronger effect = higher value; at 50.0 µM unless noted. The procedure, abridged:
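Compounds were tested on a yeast strain with an engineered DNA damage repair alteration; the reported value is growth inhibition normalised to vehicle treatment.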

The nature of experiment [2]: NCI Yeast Anticancer Drug Screen. Data for the mec2-1 strain (AID 157). The note with it: S. cerevisiae mec2-1 strain, stronger effect = higher value; at 50.0 µM unless noted. The procedure, abridged:
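Mutant yeast (mec2-1) grown with compound; growth inhibition relative to vehicle control reported.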

Experiment [3] can be described thus: NCI Yeast Anticancer Drug Screen. Data for the sgs1 mgt1 strain (AID 161).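 Further: 0% = growth of cultures given vehicle only.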 The settings on record: S. cerevisiae sgs1 mgt1 strain, stronger effect = higher value; at 50.0 µM unless noted. The procedure, abridged: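 Percent growth inhibition was derived by comparing compound-exposed mutant yeast with vehicle-exposed cultures. The strain carries alterations in DNA damage repair.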

Experiment [4] is described as follows: NCI Yeast Anticancer Drug Screen. Data for the cln2 rad14 strain (AID 165).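 Further: 0% = growth equal to vehicle treated cultures.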 The settings on record: S. cerevisiae cln2 rad14 strain, stronger effect = higher value; at 50.0 µM unless noted. Put shortly: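 Readout is yeast growth inhibition versus vehicle-treated controls, using a strain with cln2 and rad14 alterations exposed to compound.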
A short description of experiment [5]: NCI Yeast Anticancer Drug Screen. Data for the bub3 strain (AID 167). The note with it: S. cerevisiae bub3 mutant strain, stronger effect = higher value; at 50.0 µM unless noted. Put shortly:
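Growth of a checkpoint-deficient yeast mutant is measured after compound exposure. Values represent inhibition relative to vehicle.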

Experiment [6] is described as follows: NCI Yeast Anticancer Drug Screen. Data for the mlh1 rad18 strain (AID 175). The note with it: S. cerevisiae mlh1 rad18 strain growth inhibition, stronger effect = higher value; at 50.0 µM unless noted. The procedure, abridged:
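Genetically defined yeast (DNA repair-deficient) exposed to compounds; growth inhibition determined relative to vehicle.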

With `NC(=O)C(NCc1ccccc1)c1ccccc1` (stereo not given), the growth inhibition in experiment [1] was -2.65%; in experiment [2] it was 4.4%; in experiment [3] it was 1.6%; in experiment [4], 12.5%; in experiment [5], 2.6%; in experiment [6] it was 2.6%.

On to `Cc1cccc(NC(=O)Nc2ccccc2Cl)n1`, for which the growth inhibition in experiment [1] was 23.5%; in experiment [2], -3.6%; in experiment [3], 24.4%; in experiment [4], 25.7%; in experiment [5], 13.2%; in experiment [6], 16.6%.

Turning to `COC(=O)C(C(=O)C(=O)Nc1ccccc1OC)c1csc(-n2nc(-c3ccccc3)cc2-c2ccccc2)n1` (stereo not given), the growth inhibition in experiment [1] was 0.65%; in experiment [2], -7.85%; in experiment [3] it was -11.2%; in experiment [4], 21.4%; in experiment [5] it was 52.1%; in experiment [6], 4.95%.

On to `CC(C)(C)OC(=O)COc1ccc(NC(=O)COc2ccc(Cl)c(Cl)c2)cc1`, for which the growth inhibition was -17.4% in experiment [1]; -22.2% in experiment [2]; -10.2% in experiment [3]; -28.8% in experiment [4]; -1.8% in experiment [5]; -8.6% in experiment [6].

For `CC(C)(CBr)CC(=O)NC1CCCCC1`, the growth inhibition is -22% in experiment [1]; 5.8% in experiment [2]; 3.3% in experiment [3]; 1.8% in experiment [4]; 10.2% in experiment [5]; 50% in experiment [6].

As to `C/C(CCc1ccccc1)=N\NC(N)=S`, the growth inhibition in experiment [1] is 7.1%; in experiment [2] it was 0.95%; in experiment [3], 9.55%; in experiment [4] it was -35.1%; in experiment [5], -5.5%; in experiment [6] it was 10.3%.

`CSc1cc(Cl)c(C(=O)Nc2ccccc2)cc1S(=O)(=O)n1cc[nH]c1=O`: the growth inhibition is 0.2% in experiment [1]; -10.6% in experiment [2]; -6.35% in experiment [3]; -8.95% in experiment [4]; -1.35% in experiment [5]; 8.05% in experiment [6].

For `O=C(O)CS(=O)c1ccc2c3c(cccc13)C(=O)c1ccccc1-2` (stereo not given), the growth inhibition in experiment [1] was 14.7%; in experiment [2] it was -12.5%; in experiment [3], -38.5%; in experiment [4], -0.05%; in experiment [5], -30.8%; in experiment [6] it was 1.7%.

Consider `O=C(C[n+]1cc(Br)cc2ccccc21)c1ccc(F)cc1`, for which the growth inhibition was 24.8% in experiment [1]; 19.9% in experiment [2]; 37.3% in experiment [3]; 39.4% in experiment [4]; 4.7% in experiment [5]; 30.2% in experiment [6].

For the molecule `Nn1c(-c2ccccc2)nc2ccc(Br)cc2c1=O`, the growth inhibition is 0.95% in experiment [1]; 7.55% in experiment [2]; 18.5% in experiment [3]; 24.8% in experiment [4]; 7.95% in experiment [5]; 43.5% in experiment [6].

For `Cc1ncc(CO)c(/C=N\OCc2cccc(Cl)c2)c1O`, the growth inhibition was 31.1% in experiment [1]; 16.3% in experiment [2]; -1.5% in experiment [3]; -1.95% in experiment [4]; 17.1% in experiment [5]; 9.2% in experiment [6].

Consider `CCCc1onc(-c2noc(CCC)c2CC)c1CC`, for which the growth inhibition in experiment [1] is 15.8%; in experiment [2], -6.65%; in experiment [3] it was -1.9%; in experiment [4], 9.85%; in experiment [5], -19.4%; in experiment [6], 15.7%.

As to `c1cncc(C2N3CCCCC3[C@@H]3c4[nH]c5ccccc5c4CCN23)c1` (stereo not given in full), the growth inhibition was -26.6% in experiment [1]; -40.5% in experiment [2]; -22.8% in experiment [3]; -8.25% in experiment [4]; -15.1% in experiment [5]; -26.9% in experiment [6].

Regarding `O=C(Nc1nncs1)c1cnccn1`, the growth inhibition in experiment [1] is -1.85%; in experiment [2], -6.3%; in experiment [3], 14.2%; in experiment [4], -3.15%; in experiment [5], 11.3%; in experiment [6], -71.5%.

Regarding `CCOC(=O)/N=N/C(C)(C)OC(C)=O`, the growth inhibition is -10.5% in experiment [1]; 9.25% in experiment [2]; -8.1% in experiment [3]; -39.7% in experiment [4]; -20.4% in experiment [5]; -21.1% in experiment [6].

For `CC(=O)OC1CCC(=O)C2C(C(=O)O)CCCC12` (stereo not given), the growth inhibition was 6.9% in experiment [1]; -21.8% in experiment [2]; -19.2% in experiment [3]; -6.1% in experiment [4]; -1.75% in experiment [5]; 0.25% in experiment [6].

With `CCCCC(OC(=O)c1ccccc1)c1cc(OC(=O)c2ccccc2)c2c(c1OC(=O)c1ccccc1)CC(C)=C(C)C2` (stereo not given), the growth inhibition was 84% (active) in experiment [1]; 49.6% in experiment [2]; 99% (active) in experiment [3]; 53.4% in experiment [4]; 48.2% in experiment [5]; 56.2% in experiment [6].

In the case of `CN(C)C(=O)C(c1ccccc1)C(c1ccccc1)N(C)C=O` (stereo not given), the growth inhibition in experiment [1] is -3.5%; in experiment [2], -2.2%; in experiment [3] it was 0.2%; in experiment [4], -3.3%; in experiment [5], -8.3%; in experiment [6] it was 25.1%.

As to `CN1c2ccccc2N(C(=O)c2ccc(Cl)cc2)C(CC(=O)O)c2cccn21` (stereo not given), the growth inhibition in experiment [1] was 43.1%; in experiment [2] it was 31.1%; in experiment [3], 23.3%; in experiment [4] it was 44.8%; in experiment [5], 38.5%; in experiment [6] it was 29.2%.

As for `COc1ccc(C=C(C(=O)O)C(=O)O)cc1`, the growth inhibition is 30.1% in experiment [1]; -11.6% in experiment [2]; -8.15% in experiment [3]; 17.8% in experiment [4]; 22% in experiment [5]; 29.6% in experiment [6].
